TDP-43 yeast inh – TDP-43 toxicity inhibition in yeast | AID 652104 | 410,000 tested, 1.8% active | TDP-43 expressing yeast growth rescue, BacTiter-Glo, 24 h | Potency, µM (top dose mostly 46.1 µM), for the others: at the top dose growth rescue (activation), hits mostly activators; also: % of control where 0% means no effect; nearly all actives have a fitted effect of over 50% in size
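Growth rescue of TDP-43-toxic yeast measured as ATP luminescence (BacTiter-Glo). Cells grown to mid-log in raffinose, induced in galactose at OD600=0.02, exposed to compound 24 hr at 30 deg C.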
aSyn yeast inh – alpha-synuclein toxicity inhibition in yeast; Yeast expressing alpha-synuclein, growth rescue, BacTiter-Glo, 24 h; Potency, µM (titrated, usually from 46.1 µM), without a hit: at the highest dose growth rescue (activation), usual class: activators; 370,000 tested, 0.14% active; also: % of control where 0% means no effect; nearly all actives have a fitted effect of over 65% in size
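Galactose-induced alpha-syn yeast (OD600=0.02, raffinose-pregrown) + pinned cpd, 24 hr, 30 deg C; growth by BacTiter-Glo luminescence. Growth restoration scores as activation.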
FUS yeast rescue – rescues growth of FUS-expressing yeast | Potency, µM (doses to about 76.6 µM), hits mostly activators | AID 1347120 | S. cerevisiae FUS-expressing, growth rescue, OD600, 24 h | 390,000 tested, 0.24% active;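 also: plate controls were DMSO vehicle for no effect and reference control for full effect; nearly all actives have a fitted effect of over 55% in size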
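Yeast expressing FUS under galactose induction, OD 0.005 in 2% galactose medium; compounds in a dilution series, 24 h at 30C. Growth rescue by absorbance at 600 nm; CP55940 positive control, DMSO negative.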
Abeta rescue – restores growth of yeast expressing A-beta42 peptide; yeast expressing A-beta42, growth rescue, OD600, 48 h; response scale: 0% DMSO, 100% iron-clioquinol control; 410,000 tested, 0.063% active; Potency, µM (doses to about 46.1 µM), most hits filed as activators; also: nearly all actives have a fitted effect of over 55% in size
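Growth rescue measured by 600 nm absorbance after 48 h yeast culture at 30 C with compound. Values normalized between DMSO and an equimolar ferric chloride plus clioquinol control.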
Starred values were filed as active, the others as inactive; i = inactive; u = inconclusive; x = no result shown; [ ] = remark or other dose. Most compounds without a hit are left out; they make up all but 2.1% or so of the library. Calls follow the shape of the dose curve; as a rule, active = well fitted curve in the direction sought with a large enough effect; inconclusive = small, poorly fitted or top-dose-only effect, or another doubt; inactive = no such curve, though single readings can be large; an effect the other way counts as inactive or inconclusive. Potency is read from the fitted curve at half-maximal effect.

SMILES	TDP-43 yeast inh	aSyn yeast inh	FUS yeast rescue	Abeta rescue
O=C(c1ccc(COc2c(F)c(F)c(F)c(F)c2F)o1)N1CCOCC1	29%	1%	i	i
Cn1c(O)c(N=NC(=O)c2ccccc2O)c2ccccc21	16µM*	4%	i	i
CCCCCCCCN1CCS(=O)(=O)N(Cc2ccccc2)C(C(=O)OC)C1 (stereo unspecified)	x	x	i	x
CC(C)CSc1ncccc1-c1nc2ccccc2[nH]1	x	x	i	x
Cc1cccc(OCCCN2C(=O)C(=O)c3cc(C)ccc32)c1	14µM*	0%	i	i
COc1ccc(CCNS(=O)(=O)c2ccc(Br)s2)cc1	11µM*	1%	i	i
CCOC(=O)C1CCN(S(=O)(=O)c2ccc(OC)c(OC)c2)CC1	-6%	0%	i	i
O=C(c1cccc([N+](=O)[O-])c1)N1CCN(c2cccc(Cl)c2)CC1	11%	10%	x	i
CCOc1ccc(Cn2c(=O)sc3ccccc32)cc1OC	13µM*	u	i	i
Cc1onc(-c2c(Cl)cccc2Cl)c1/C(N)=N/OC(=O)C(C)(C)C	18%	-15%	i	i
CCN(CC)S(=O)(=O)c1ccc(N2CCOCC2)c(NC(=O)c2ccc(C#N)cc2)c1	1%	2%	28µM*	i
Cc1cccc(NC(=S)NCc2ccc3c(c2)OCO3)c1	18µM*	-1%	i	i
CC(C)n1nc(C(=O)NC2CCCCCC2)c2ccccc2c1=O	22µM*	0%	i	i
CC(=O)c1ccccc1OC(=O)c1ccc(-c2ccccc2)cc1	25µM*	-16%	i	i
CCOC(=O)c1c(C)[nH]c(C(=O)/C(C#N)=C/c2ccc(OCC)cc2)c1C	16µM*	-8%	x	i
O=C([C@@H]1C[C@H]1c1ccccc1)N1CC[C@H]2[C@H](CCCN2Cc2cc(F)cc(F)c2)C1	x	x	i	x
CS(=O)(=O)N1CCN(/[N+]([O-])=N/Oc2ccc([N+](=O)[O-])cc2[N+](=O)[O-])CC1 (tested in a mixture with another compound)	x	-34%	x	x
Cn1nnc2c(NCc3ccco3)ncnc21	x	2%	x	x
COc1ccccc1CNC(=O)CCCn1c(=O)c2cccn2c2ccccc21	u	x	i	i
O=C(COc1ccc(Cl)cc1)Nc1ccc2[nH]ncc2c1	2.8µM*	-4%	i	i
O=C(Nc1cccc(Br)c1)c1ccccc1-c1ccccc1	16µM*	0%	i	u
CS(=O)(=O)c1ccccc1C(=O)Nc1ccccc1Cc1ccccc1	0%	-3%	i	i
COc1ccccc1NC(=O)CSc1ccc(-c2cccs2)nn1	22µM*	-18%	i	i
Cc1ccc(-c2cc(-c3nnc(SCC(=O)Nc4ccccc4-c4ccccc4)n3N)[nH]n2)cc1	x	x	18µM*	x
CCC[C@H]1[C@@H](OC(=O)NCc2ccc(OC)cc2)CC[C@@]23CCCN2C(=O)CCC[C@@H]13	x	x	i	x
SMILES	TDP-43 yeast inh	aSyn yeast inh	FUS yeast rescue	Abeta rescue
Cc1ccc(C2=C(c3ccc([N+](=O)[O-])cc3)C(=O)OC2)cc1C	13µM*	-4%	i	i
Cc1c(C(=O)N2CCN(c3ccccc3F)CC2)sc2nc(-c3ccccc3)cn12	14µM*	8%	i	i
O=C(O)c1cccc(Oc2ccc([N+](=O)[O-])cc2)c1	18µM*	19%	i	i
O=C(CSC1CC(=O)N(CCc2ccccc2)C1=O)Nc1cccc(Cl)c1 (stereo unspecified)	18µM*	13%	i	i
CCCCCCCCN1C(=O)[C@@H](CC(=O)NCc2cccs2)C[C@@]2(C(=O)OC)C1=C[C@H](COCc1ccccc1)O[C@@H]2C	x	x	i	x
Cc1cc(C)nc(NS(=O)(=O)c2ccc(NC(=O)COc3ccc(C(C)(C)C)cc3)cc2)n1	0%	x	28µM*	i
O=C(c1ccc(Sc2cccc(Cl)c2)c([N+](=O)[O-])c1)N1CCN(c2ccccn2)CC1	22µM*	u	i	5µM*
C=CCN1[C@@H](C)COc2cc(F)ccc2S1(=O)=O	x	x	i	x
COc1ccc(C(=O)NCCc2csc(-c3ccc(Cl)cc3)n2)c(OC)c1	20µM*	x	u	i
O=C(Nc1nc(-c2cccs2)cs1)c1ccc(Cl)cc1	35µM*	-33%	i	i
Cc1ccc(CCNC(=O)CN2N=C(c3ccc(C)cc3)CCC2=O)cc1	u	x	i	i
COc1ccc(C)cc1S(=O)(=O)NCc1cccs1	-16%	8%	i	i
C#CCNC(=O)C[C@@H]1C(=O)N2CCCC3=C2[C@@]1(C(=O)OC)CCCC3	x	x	i	x
O=[N+]([O-])c1ccc(Cn2cc(-c3cccc(C(F)(F)F)c3)nn2)cc1	16µM*	21%	i	i
NC(=O)N\N=C/C=C/C=C/c1ccc(F)cc1	21%	1%	i	i
CNC(=S)N/N=C/c1cc(C)ccc1C	12%	5%	i	u

High-throughput results from PubChem.
